FBW7 activator – FBW7 E3 ligase activators, primary screen, biochemical, AlphaScreen, human; AID 1259310, 2017; normalized activity (activation), % at 26.1 µM; AlphaScreen FBW7–phospho-cyclin E peptide binding, activator screen; F-box/WD repeat-containing protein 7 (Homo sapiens), Q969H0; 650,000 compounds, 0.13% hits; in the data active = normalized activity above about 1.9%;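 note: purified mutant Fbw7 with reduced substrate affinity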
Target sequence (Q969H0 whole entry, looked up): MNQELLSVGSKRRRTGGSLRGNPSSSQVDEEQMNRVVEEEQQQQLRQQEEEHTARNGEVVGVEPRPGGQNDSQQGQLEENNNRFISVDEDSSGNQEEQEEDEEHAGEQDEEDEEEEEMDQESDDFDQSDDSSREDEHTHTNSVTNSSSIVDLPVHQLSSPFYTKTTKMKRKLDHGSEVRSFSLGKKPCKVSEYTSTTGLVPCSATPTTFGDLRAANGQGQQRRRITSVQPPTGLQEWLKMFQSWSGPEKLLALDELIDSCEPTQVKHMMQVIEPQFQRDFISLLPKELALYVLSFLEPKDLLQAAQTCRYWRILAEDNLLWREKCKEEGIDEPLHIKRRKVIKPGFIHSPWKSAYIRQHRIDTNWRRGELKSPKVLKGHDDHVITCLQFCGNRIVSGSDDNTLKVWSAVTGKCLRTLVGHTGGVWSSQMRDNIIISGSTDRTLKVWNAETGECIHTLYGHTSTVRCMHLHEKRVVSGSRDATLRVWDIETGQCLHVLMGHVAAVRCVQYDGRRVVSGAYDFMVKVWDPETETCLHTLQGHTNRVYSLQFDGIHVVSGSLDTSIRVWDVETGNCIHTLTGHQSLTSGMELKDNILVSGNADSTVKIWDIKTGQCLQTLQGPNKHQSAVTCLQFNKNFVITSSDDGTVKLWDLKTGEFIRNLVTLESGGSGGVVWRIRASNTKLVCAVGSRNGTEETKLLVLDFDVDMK
TEAD-YAP inh – TEAD-YAP interaction inhibition, primary screen, TEAD-YAP interaction inhibitor project, luminescence, HEK-TIYL cells; 640,000 compounds, 1.4% hits; inhibition, % at 9.12 µM; TEAD-Gal4/YAP UAS-luciferase luminescence; in the data active = inhibition above about 32%;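 note: 0% = median of test compound wells and 100% = reference inhibitor wells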
GPR151 activ – activators of human GPR151, primary screen, cell-based, PathHunter beta-arrestin, luminescence; PathHunter beta-arrestin GPR151 cells; activation, % at 11.2 µM; 650,000 compounds, 1% hits; AID 1508602, 2020; in the data active = activation above about 4.9%;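 note: 0% = median of compound wells and 100% = cells with positive control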
MITF primary – MITF inhibitors, primary screen, biochemical, AlphaScreen, human; Microphthalmia-associated transcription factor (Homo sapiens), O75030; AlphaScreen MITF homodimerization, bead proximity signal; 650,000 compounds, 0.91% hits; inhibition, % at 2.6 µM; in the data active = inhibition above about 50%;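 note: 0% = vehicle wells with protein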
MITF confirm – MITF inhibitors, retest of hits, confirmation, biochemical, AlphaScreen, triplicate | shares compounds with MITF primary | AlphaScreen MITF homodimerization, biotin/His-MITF beads | inhibition, % at 2.6 µM | 4,700 compounds, 16% hits;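 active = inhibition above a cutoff derived from the DMSO control wells, cut at about 28% in these data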;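 note: 0% = MITF dimer wells with DMSO only; inhibitors lower the bead chemiluminescence by keeping MITF from dimerizing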
AlphaScreen DR – AlphaScreen optical interference compounds, dose response, counter-screen, biochemical, HTS | shares compounds with MITF primary | AlphaScreen optical interference counterscreen, cell-free | IC50, µM | 480 compounds, 6% hits | AID 1259373, 2018; call rule not given here
AlphaScreen intf2 – AlphaScreen optical interference compounds, counter-screen for MITF inhibitor project, biochemical, triplicate; 4,700 compounds, 7.6% hits; inhibition, % at 2.6 µM; LysRS AlphaScreen counterscreen, signal interference; shares compounds with MITF primary;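 active = inhibition above a cutoff derived from the DMSO control wells, cut at about 30% in these data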
* marks the source's active call; other numbers are inactive results; . = no result shown; ! = not active in a repeat. Shown are actives, neighbours in structure and some others; about 3.5% of the full set was active somewhere.

SMILES	FBW7 activator	TEAD-YAP inh	GPR151 activ	MITF primary	MITF confirm	AlphaScreen intf2	others
CC(/C=N/NC(=O)CN1CCN(C)CC1)=C\c1ccccc1	0.7	9.1	0.2	73.0*	3.1	-5.0
C/C(=N/Nc1ccccc1[N+](=O)[O-])c1ccco1	-0.5	-56.8	-0.4	40.5	.	.
CCC(Sc1nnc2c3ccccc3n(C)c2n1)C(=O)Nc1ccc(S(N)(=O)=O)cc1 (centres undefined)	-0.1	-4.5	1.3	-3.3	.	.
COc1ccc(C(NC(=O)Cc2cc3ccccc3[nH]2)C(=O)Nc2ccc3c(c2)OCO3)cc1 (centres undefined)	0.6	-3.9	0.3	6.2	.	.
O=C1NC(=S)N/C1=C\c1ccc([N+](=O)[O-])o1	-0.2	-17.9	0.7	67.5*	67.3*	14.5	AlphaScreen DR=>7.74
NC(=S)N/N=C/c1ccccc1OC(=O)c1cc([N+](=O)[O-])cc([N+](=O)[O-])c1	-0.1	2.7	-1.4	59.4*	29.8*	53.2*
CCCNc1nc(-c2ccc(C(=O)NC3CC3)cc2)nc2c1ncn2-c1ccsc1	0.5	11.3	-0.4	8.0	.	.
O=C1/C(=C/c2ccco2)CCc2ccccc21	0.3	-54.1	-2.5	21.9	.	.
O=C(c1cccnc1)N1CCN(Cc2ccco2)CC1	0.0	1.9	0.6	52.7*	-16.2	4.8
COC(CNC(=O)c1cc(Sc2ccccc2Cl)nc2ccccc12)OC	0.1	-3.6	-0.1	8.7	.	.
CCOC(=O)c1oc2ccccc2c1NC(=O)COc1cccc(C)c1	0.1	-2.0	0.7	8.7	.	.
COc1ccc(/C=N/N2C(=O)C3C4C=CC(C5CC45)C3C2=O)cc1Br (centres undefined)	0.0	-2.1	-0.9	3.3	.	.
CN1CCN(CCS(=O)(=O)OCC(F)(F)F)CC1	-0.1	4.4	1.2	83.9*	10.5	14.0
CCN1CCN(CC(=O)c2ccc(OC(F)F)cc2)CC1	0.2	-0.7	0.5	77.8*	8.7	18.2
CCN(CC)C(=O)C1CCCN(Cc2ccc(C)cc2)C1 (centres undefined)	-0.1	12.6	1.7	34.3	.	.
Cc1ccc2[nH]c(C)c(CCNC(=O)c3cccc([N+](=O)[O-])c3)c2c1	-0.1	13.8	-0.1	74.5*	8.3	17.1
COc1ccc(C(=O)N(C)CCc2ccccn2)cc1	0.5	-3.7	4.1	71.4*	3.8	1.7
COc1cccc(CN(CC2CC2)C(=O)Nc2ccc(-c3cn[nH]c3)cc2)c1	0.1	-10.6	-1.6	-8.3	.	.
Fc1cnc(N/N=C/c2ccc(Cl)cc2Cl)nc1N1CCOCC1	-0.9	-29.4	-1.5	-12.6	.	.
CNC(=O)CSc1nc2ccc(C)cc2cc1C	-0.1	-8.0	-1.3	-3.8	.	.
Nc1ncnc(N/N=C/c2ccccc2)c1[N+](=O)[O-]	0.2	5.8	1.1	8.6	.	.
COc1cc(-c2[nH]nc3c2C(c2ccc4c(c2)OCO4)C(C#N)=C(N)O3)cc(OC)c1OC (centres undefined)	-0.1	14.6	1.3	66.3*	-5.6	-4.8
O=C1NC2(CCN(Cc3ccc(F)c(F)c3)CC2)Oc2ccccc21	0.2	-0.9	0.6	2.5	.	.
Cc1cc(C)cc(NC(=O)c2sc3nc(SCc4cccc(Cl)c4)n(CCc4ccccc4)c(=O)c3c2C)c1	0.5	-4.4	-0.9	-4.8	.	.
CC(=O)c1ccc(N2CCN(CC(=O)NCc3cccs3)CC2)cc1	0.1	11.1	0.0	10.1	.	.
SMILES	FBW7 activator	TEAD-YAP inh	GPR151 activ	MITF primary	MITF confirm	AlphaScreen intf2	others
CCOC(=O)/C(Br)=N\Nc1ccc(C)cc1	-0.1	-1.5	0.2	83.9*	19.4	17.5
CCN1CCN(CCCCOc2ccc(CCC(C)=O)cc2)CC1	-0.3	-5.8	-0.8	66.1*	10.2	19.2
CCOC(=O)N1CCN(CC(=O)N2c3ccccc3CC2C)CC1 (centres undefined)	0.2	-0.1	-1.1	66.8*	4.7	10.5
CCOc1ccc(CN2CCN(C(=O)c3ccccc3OC)CC2)cc1	-0.1	31.1	1.1	57.0*	4.2	15.6
CC(=O)c1ccc(NC(=S)NNC(=O)CC#N)cc1	-0.4	0.8	-1.7	92.8*	12.4	9.9
COCCSc1nnc(-c2cnccn2)n1C	0.1	3.9	-0.1	75.2*	9.4	20.3
Cc1ccc2c(c1)C(=O)CC(c1ccc3c(c1)OCCO3)O2 (centres undefined)	0.0	-50.4	0.7	-1.0	.	.
CN(C)CCN(C)Cc1ccccc1[N+](=O)[O-]	-0.1	-2.1	-1.0	76.1*	10.3	17.1
Cc1ccc(-c2cc(C(=O)Nc3ccccc3Br)c3ccccc3n2)cc1	-0.1	-13.5	-0.4	56.0*	7.9	11.3
CCC(=O)Nc1ccc(C(=O)N2CCCCC2C)cc1 (centres undefined)	0.2	-6.7	-0.6	-16.4	.	.
O=C1N/C(=C/c2ccc3c(c2)OCO3)C(=O)N1c1cccc(Cl)c1	0.0	1.5	-0.3	15.9	.	.
Cc1ccc(-c2cnc(NCc3cccc([N+](=O)[O-])c3)n2C)cc1	0.0	6.9	-0.1	65.0*	-2.3	-2.3
O=C(c1cccs1)N1CCN(Cc2ccccc2C(F)(F)F)CC1	0.0	3.9	0.5	69.9*	-5.1	0.1
CCN1CCN(CCCNS(=O)(=O)c2ccc3c(c2)CCN3C(=O)C2CCC2)CC1	0.1	-3.1	0.4	-3.1	.	.
O=C1N[C@@H](CC2CCCCC2)C(=O)N2CCN(C(=O)NCc3ccccc3)C[C@H]12	-0.1	3.3	0.7	77.4*	68.4*	-8.9	AlphaScreen DR=>6.48
Brc1cccc(CN2CCN(Cc3ccco3)CC2)c1	-0.1	-3.2	1.7	80.6*	26.7	22.2
COc1ccc(N=C2NC(=O)/C(=C\c3cc(OC)ccc3OC)S2)cc1	-0.1	19.1	2.7	-17.4	.	.
Cc1ccc(Nc2nc(CSc3nnnn3C)cs2)cc1	-0.2	-42.4	0.3	0.8	.	.
O=C(Nc1ccc(Oc2ccccc2)cc1)c1ccc2c(=O)n(-c3cccc(C(F)(F)F)c3)c(=S)[nH]c2c1	0.0	-0.8	-0.2	-6.2	.	.
CCNc1nc(Nc2ccccc2)c2ncn(-c3ccsc3)c2n1	0.1	-40.7	-1.4	5.1	.	.

Bioassay records deposited in PubChem by The Scripps Research Institute Molecular Screening Center.
